Insulin prom up = insulin promoter activators in MIN6 cells, imaging, high-content screening, mouse beta cells | MIN6 insulin promoter-GFP reporter; stronger effect = higher value | z-score at 5 µM | 190,000 compounds, 0.3% hits | AID 1625, 2009;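 active means z-score above 3 at 5 µM with at least 500 cells counted in the well; inconclusive means wells under 500 cells, flagged as cytotoxic or low count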
Autophagy mod = autophagy modulators in MEF cells, primary screen, imaging, high-content, MEF GFP-LC3 | MEF GFP-LC3 puncta imaging; test concentration mostly 10 µM | calls only at 10 µM (by protocol) | 190,000 compounds, 0.98% hits | AID 463193, 2010;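 active means percentage of spot-positive cells more than 3 SD above its plate mean, without a fluorescence outlier flag or 80% toxicity; inconclusive means no clear call, values can overlap the other calls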;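 further: spot-positive cell cutoff set from DMSO-treated cells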
Insulin prom inh = inhibitors of insulin promoter-driven GFP, primary screen, imaging, TRM-6 cells (human fetal islet line), eGFP reporter, cell count. reporter expression induced with tamoxifen. inhibition, % at 2 µM. 130,000 compounds, 0.9% hits;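 active means inhibition above the mean plus 3 SD, with well images judged a real hit on visual review, cut at about 60% in these data, passing the limit was not always enough; inconclusive means inhibition over the cutoff but images rejected on review; inactive means inhibition not above the cutoff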
WT yeast gro inh = growth inhibition of WT strain, primary screen, mitochondrial fusion inhibitor project, WT and mutant strains, chemical genetic; mitochondrial fusion phenotypic screen; 190,000 compounds, 2.1% hits; AID 1362, 2008; inhibition, % at 10 µM; in the data active means inhibition above about 58%; tested in S. cerevisiae
L major viab = Leishmania major promastigote growth inhibition, primary screen | AID 1063, 2008 | Leishmania major promastigotes, resazurin fluorescence viability | inhibition, % at 10 µM | 200,000 compounds, 9% hits; in the data active means inhibition above about 50%;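 further: promastigotes grown with compound for 44 hours at 28 °C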
Numbers without * were called inactive; i = inactive; u = inconclusive; x = no result given; + = active, no number. Most compounds without a hit are left out; they make up all but 11% or so of the library.

SMILES | Insulin prom up | Autophagy mod | Insulin prom inh | WT yeast gro inh | L major viab
O=C(Nc1ccc(C(=O)O)cc1)/C(=C\c1ccc2c(c1)OCO2)NC(=O)c1ccc(Br)cc1 | 0.96 | i | x | -11.1 | -1.8
Cc1ccccc1OCc1nc2ccccc2c(=O)n1/N=C/c1cn[nH]c1-c1ccc(Br)cc1 | -0.3 | i | 29.2 | -1.6 | 4.6
CCn1cc(CNCc2ccc(OCC(O)CN(C)Cc3ccccc3)cc2)cn1 (centres undefined) | x | i | -30.4 | -12.0 | 88.0*
Cc1ccc(-c2cc3nc(-c4ccccc4)cc(N4CCC5(CC4)OCCO5)n3n2)cc1 | -0.95 | i | -11.1 | 54.5 | 55.9*
COc1ccc(OCCNc2cc(N3CCCCC3)ccc2[N+](=O)[O-])cc1 | 1.52 | i | x | 7.7 | 6.0
CCc1nc(SCc2cccnc2)c2c(=O)n(C)c(=O)n(C)c2n1 | 0.07 | i | x | -10.5 | 26.2
Brc1ccccc1OCCCN1CCCCCC1 | -1.43 | i | x | 7.9 | 90.4*
C=CCOc1cccc(/C=N/NC(=O)CN(c2cc(Cl)ccc2OC)S(=O)(=O)c2ccc(C)c([N+](=O)[O-])c2)c1 | -0.41 | i | 13.2 | -12.9 | 98.6*
COc1ccc(NS(=O)(=O)c2cc(NC(=O)c3cccc(OCc4c(C)noc4C)c3)ccc2OC)cc1 | -1 | i | 0.0 | -15.4 | 97.9*
CN(C)CCCN(C(=O)C1COc2ccccc2O1)c1nc2ccc(F)cc2s1 (centres undefined) | -0.57 | i | 11.8 | -0.6 | 4.8
Cc1ccc(OCCCCN2CCCC(C)C2)c([N+](=O)[O-])c1 (centres undefined) | -1 | i | x | 18.4 | 86.4*
CCOC(=O)c1c(-c2ccc(F)cc2)csc1/N=C/N(C)C | -1 | i | -75.0 | -4.5 | -7.0
O=C(NCc1ccccn1)C1CCN(Cc2cccc(OCc3ccccc3)c2)CC1 | -0.22 | i | -33.3 | -1.1 | 100.1*
C=CCN(c1ccccc1)S(=O)(=O)c1cccc2cccnc12 | 0.47 | x | x | x | x
Cc1cc(C(=O)CSc2nnnn2C)c(C)n1-c1cccc(F)c1 | -1.17 | i | x | 16.3 | 7.1
Cc1cc(=O)[nH]c(N/N=C/C2=C(N3CCOCC3)C(=C\c3ccc(Cl)cc3)/CC2)n1 | 0.33 | + | 3.2 | 7.5 | -3.5
Cn1c(=O)c2c(nc(Br)n2C/C=N/NC(N)=S)n(C)c1=O | -0.23 | x | x | x | x
CCCN1CCN(C(=O)Cn2cnc3ccc(S(=O)(=O)N4CCC(C)CC4)cc3c2=O)CC1 | -0.31 | i | x | -5.2 | 93.5*
Cc1ccccc1-c1nnn(CC(=O)N2CCN(S(=O)(=O)c3ccc(Cl)cc3)CC2)n1 | 0.64 | i | x | -3.1 | 53.4*
Cc1cc(NC(=O)CCC(=O)N(Cc2ccco2)C(C(=O)NC2CCCCC2)c2cccs2)no1 (centres undefined) | -0.15 | i | x | -2.4 | -1.7
CCCC(=O)Nc1cc(-c2cn3cccnc3n2)ccc1OC | -0.5 | i | -127.3 | -25.3 | 63.0*
Cc1ccc(OCCCCn2c(CO)nc3ccccc32)cc1 | 2.27 | i | -53.9 | 12.7 | 56.1*
COc1cccc(/C=N/Nc2nc(-c3cccnc3)nc3ccccc23)c1 | -0.62 | x | x | x | x
N#Cc1sc2nc(N3CCCCC3)c3c(c2c1N)CCCC3 | x | i | -130.0 | 72.8* | 18.4
CN1C(=O)/C(=C/c2cn(CC(=O)N3CCCCC3)c3ccccc23)c2ccccc21 | -1.12 | i | -3.6 | 2.4 | 86.1*
SMILES | Insulin prom up | Autophagy mod | Insulin prom inh | WT yeast gro inh | L major viab
O=C(Nc1cc(Sc2nc3ccccc3s2)cc([N+](=O)[O-])c1)c1ccccc1 | -0.47 | i | 6.7 | 22.5 | 99.7*
CCOC(=O)c1c(C)n(C)c2ccc(OC)c([N+](=O)[O-])c12 | 0.23 | i | x | -14.5 | -3.4
CC(C)C(c1nnnn1Cc1ccccc1)N1CCN(Cc2ccc3c(c2)OCO3)CC1 (centres undefined) | x | i | x | 6.7 | 88.7*
COc1ccc(NCC(=O)N/N=C/C2CCCCC2)cc1 | -0.89 | x | x | x | x
C/C(CCN1CCCCc2nc(C)c(C)cc21)=N\OC[C@@H](O)[C@H]1O[C@@H]2OC(C)(C)O[C@@H]2[C@H]1O | 1.13 | i | -4.5 | 19.7 | -7.6
COc1ccc(-c2cc(-c3ccc(OC)c(OC)c3)n[nH]2)c(O)c1 | 0.42 | i | 12.7 | 55.2 | 98.8*
